This is part of a sample that, as a whole, favours compounds with a hit. Of some 79,000 tested, about 15% had one in any assay. Calls of active or inactive are those of the source. Rule as the data show it: active = growth inhibition above about 70%; inactive = the rest.
How the values were obtained:
[1] = NCI Yeast Anticancer Drug Screen. Data for the rad52 strain (AID 147);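 also: 0% = growth of vehicle-treated control cultures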; conditions: S. cerevisiae rad52 mutant growth inhibition, hits give high values
Method in brief: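 Genetically altered yeast (DNA damage repair defect) treated with compound; inhibition calculated relative to vehicle.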

[2] = NCI Yeast Anticancer Drug Screen. Data for the wt1 strain (AID 149);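 also: 0% = growth of vehicle-treated wt1 cultures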; conditions: S. cerevisiae wt1 strain (SPY 50644) growth inhibition, hits give high values
Method in brief: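 Yeast wt1 strain exposed to compounds; growth inhibition measured relative to vehicle-treated controls.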

[3] = NCI Yeast Anticancer Drug Screen. Data for the rad50EPP+ strain (AID 151);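 also: 0% = growth of vehicle-treated control cultures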; conditions: S. cerevisiae rad50 mutant strain, hits give high values
Method in brief: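 Strain rad50EPP+; compound exposure; % growth inhibition vs vehicle.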

[4] = NCI Yeast Anticancer Drug Screen. Data for the mgt1 strain (AID 153); conditions: S. cerevisiae mgt1 mutant growth inhibition, hits give high values
Method in brief: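 Read-out: yeast growth inhibition vs vehicle control. Strain mgt1, drawn from a panel altered in DNA damage repair or cell cycle control.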

[5] = NCI Yeast Anticancer Drug Screen. Data for the rad50 strain (AID 155);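 also: 0% = growth of vehicle-only cultures of the same strain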; conditions: S. cerevisiae rad50 strain growth inhibition, hits give high values
Method in brief: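 Yeast carrying a defined DNA repair defect were exposed to test compounds, and growth was compared with vehicle-treated controls to give percent inhibition.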

[6] = NCI Yeast Anticancer Drug Screen. Data for the mec2-1 strain (AID 157); conditions: S. cerevisiae mec2-1 strain, hits give high values
Method in brief: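 Cells of the genetically defined mec2-1 yeast strain are incubated with test compound. Inhibition of growth is calculated against vehicle-treated controls.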

[7] = NCI Yeast Anticancer Drug Screen. Data for the rad14 strain (AID 159);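 also: 0% = growth of vehicle-treated control cultures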; conditions: S. cerevisiae rad14 strain growth inhibition, hits give high values
Method in brief: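 Yeast cells carrying a defined DNA-repair defect were exposed to compounds, and growth inhibition was calculated relative to vehicle-treated control cultures.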

[8] = NCI Yeast Anticancer Drug Screen. Data for the sgs1 mgt1 strain (AID 161);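 also: 0% = growth of cultures given vehicle only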; conditions: S. cerevisiae sgs1 mgt1 strain, hits give high values
Method in brief: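 Test agents were incubated with a DNA-repair-mutant yeast strain. Growth was then read and compared against vehicle-treated controls.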

[9] = NCI Yeast Anticancer Drug Screen. Data for the CLN2oe strain (AID 163);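 also: 0% = growth of vehicle-only control cultures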; conditions: S. cerevisiae CLN2oe strain, hits give high values
Method in brief: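 Strain altered in cell-cycle control, incubated with compound; growth compared to solvent-treated controls.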

[10] = NCI Yeast Anticancer Drug Screen. Data for the cln2 rad14 strain (AID 165);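 also: 0% = growth equal to vehicle treated cultures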; conditions: S. cerevisiae cln2 rad14 strain, hits give high values
Method in brief: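 The screen exposed genetically defined yeast (cln2 rad14) to test compounds and scored growth inhibition relative to vehicle-treated controls.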

[11] = NCI Yeast Anticancer Drug Screen. Data for the bub3 strain (AID 167); conditions: S. cerevisiae bub3 mutant strain, hits give high values
Method in brief: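 Compounds were applied to a genetically altered yeast strain carrying a cell-cycle control defect. Growth inhibition was scored against vehicle-treated controls.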

[12] = NCI Yeast Anticancer Drug Screen. Data for the wt2 strain (AID 169);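 also: 0% = growth of vehicle-treated yeast cultures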; conditions: S. cerevisiae wt2 strain growth inhibition, hits give high values
Method in brief: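 Steps: yeast strain treated with compound; growth recorded; inhibition calculated relative to cultures given vehicle alone.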

[13] = NCI Yeast Anticancer Drug Screen. Data for the mlh1 strain (AID 171);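 also: 0% = growth of vehicle-treated control cultures of the same strain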; conditions: S. cerevisiae mlh1 strain growth inhibition, hits give high values
Method in brief: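 Yeast screen: mutant strain plus compound, growth scored against vehicle control wells.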

[14] = NCI Yeast Anticancer Drug Screen. Data for the sgs1 strain (AID 173);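 also: 0% = growth of vehicle-only control cultures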; conditions: S. cerevisiae sgs1 mutant, hits give high values
Method in brief: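 Inhibition of yeast growth served as the measure. The mutant strain was treated with each compound, and growth was normalised to cultures receiving vehicle alone.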

[15] = NCI Yeast Anticancer Drug Screen. Data for the mlh1 rad18 strain (AID 175); conditions: S. cerevisiae mlh1 rad18 strain growth inhibition, hits give high values
Method in brief: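 Compound-treated yeast growth, normalised to vehicle controls. Strain bears defined DNA repair mutations.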

[16] = at 5.0 µM (retest, dose inferred, filed as 0.5)
[17] = at 50.0 µM (retest, dose inferred, filed as 5.0)

Measured: growth inhibition

O=c1c2ccccc2nc(-c2ccccc2)n1O
active: [1]; at 33.0 µM 95% | [1]; at 100.0 µM 97% | [2]; at 33.0 µM 97% | [2]; at 100.0 µM 97% | [3]; at 33.0 µM 82% | [3]; at 100.0 µM 87% | [4]; at 11.0 µM 92% | [4]; at 33.0 µM 98% | [4]; at 100.0 µM 97% | [5]; at 11.0 µM 89% | [5]; at 33.0 µM 97% | [5]; [17] 99% | [5]; at 50.0 µM 99% | [5]; at 100.0 µM 98% | [6]; at 33.0 µM 96% | [6]; [17] 99% | [6]; at 50.0 µM 98.2% | [6]; at 100.0 µM 97% | [7]; at 11.0 µM 97% | [7]; at 33.0 µM 99% | [7]; at 100.0 µM 98% | [8]; [17] 99% | [8]; at 50.0 µM 98.8% | [9]; at 33.0 µM 86% | [9]; at 100.0 µM 88% | [10]; [17] 96% | [10]; at 50.0 µM 97% | [11]; at 11.0 µM 78% | [11]; at 33.0 µM 95% | [11]; [17] 99% | [11]; at 50.0 µM 97.9% | [11]; at 100.0 µM 95% | [12]; at 11.0 µM 96% | [12]; at 33.0 µM 98% | [12]; at 100.0 µM 98% | [13]; at 11.0 µM 95% | [13]; at 33.0 µM 98% | [13]; at 100.0 µM 98% | [14]; at 11.0 µM 93% | [14]; at 33.0 µM 97% | [14]; at 100.0 µM 97% | [15]; [17] 99% | [15]; at 50.0 µM 98.5%
inactive: [1]; at 1.2 µM 16% | [1]; at 3.7 µM 19% | [1]; at 11.0 µM 62% | [2]; at 1.2 µM 12% | [2]; at 3.7 µM 15% | [2]; at 11.0 µM 63% | [3]; at 1.2 µM 3% | [3]; at 3.7 µM 3% | [3]; at 11.0 µM 16% | [4]; at 1.2 µM 31% | [4]; at 3.7 µM 26% | [5]; at 1.2 µM 36% | [5]; at 3.7 µM 39% | [5]; [16] 45% | [6]; at 1.2 µM 18% | [6]; at 3.7 µM 16% | [6]; [16] 14% | [6]; at 11.0 µM 55% | [7]; at 1.2 µM 51% | [7]; at 3.7 µM 59% | [8]; [16] 66% | [9]; at 1.2 µM 1% | [9]; at 3.7 µM 9% | [9]; at 11.0 µM 29% | [10]; [16] -11% | [11]; at 1.2 µM 12% | [11]; at 3.7 µM 18% | [11]; [16] 43% | [12]; at 1.2 µM 24% | [12]; at 3.7 µM 55% | [13]; at 1.2 µM 50% | [13]; at 3.7 µM 48% | [14]; at 1.2 µM 32% | [14]; at 3.7 µM 48% | [15]; [16] 55%

Source: PubChem BioAssay (NCI)
